A selection: hits, their analogues and other compounds. The true share with any hit is near 3.8%.
HepG2 viability = counter-screen for TGF-b inhibitors: cytotoxicity in HepG2 cells. HepG2 CAGA-GFP viability, ATP luminescence, 18 h. Potency, µM (titrated, usually from 46.1 µM), without a hit: at the highest dose activity change, negative = cytotoxicity, most hits filed as cytotoxic. 0.76% of 410,000 active
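HepG2 CAGA-GFP cells (1000/well, DMEM with 1% FBS) received compound, then TGF-beta at 500 pg/mL final, and were incubated 18 hours at 37 degrees C. Viability was read by CellTiter-Glo luminescence. Media-only wells were set as complete cell-killing and DMSO as no toxicity.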
ATXN2 expr inh = inhibitors of ATXN2 expression | HEK-293 ATXN2-luciferase reporter, luminescence, 24 h | Potency, µM (doses to about 57 µM), without a hit: at the top dose activity change, negative = inhibition, usual class: inhibitors | 0.72% of 360,000 active; also: % is scaled to controls: 0 for no effect and ±100 for the full control effect; nearly all actives have a fitted effect of over 55% in size
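ATXN2-luciferase reporter cells (luciferase flanked by upstream and downstream ATXN2 gene portions) were treated 24 h at 37 °C with compounds at up to 57 uM. SteadyGlo luminescence gave expression; GF-AFC fluorescence gave viability.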
ATXN viability = reduces viability in counter-screen for ATXN expression inhibitors. S2 cells (HEK-293 line with an ATXN2-luciferase reporter) viability, CellTiter-Fluor protease fluorescence, 24 h. Potency, µM (top dose mostly 56.7 µM), most hits filed as cytotoxic. 0.49% of 400,000 active. AID 651635; also: nearly all actives have a fitted effect of over 40% in size
TGFb SMAD3 inh = TGF-b pathway inhibition. HepG2 CAGA-GFP TGF-b/SMAD3 reporter, GFP fluorescence, 18 h; TGF-beta stimulated, 500 pg/mL final. Potency, µM (top dose mostly 46.1 µM), for the others: at the highest dose activity, negative = inhibition, usual class: inhibitors. 1.2% of 410,000 active; also: % is scaled to controls: 0 for no effect and ±100 for the full control effect; nearly all actives have a fitted effect of over 65% in size
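Per well, imaged GFP fluorescence of HEPG2 CAGA-GFP cells gives the signal; cells get compound, then TGF-beta (500 pg/mL final), 18 h at 37 degrees C; %Activity versus -TGF-beta and +DMSO controls.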
A549 tox-1 = A549 cytotoxicity, counter-screen for Nrf2 inhibitors. A549 ARE-Fluc cells, CellTiter-Fluor viability, 18-24 h. Potency, µM (series often up to 46 µM), without a hit: at the top dose activity change, negative = cytotoxicity, usual class: inhibitors. 0.16% of 390,000 active. AID 504648; also: % is scaled to controls: 0 for no effect and ±100 for the full control effect
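A549 ARE-Fluc cells in 5% FBS OPTI-MEM, 5000 cells/well, rested 2 h then exposed to compounds in concentration-response for 18-24 h at 37 °C. Viability by CellTiter-Fluor fluorescence (Ex 405/Em 525) after 30 min; luciferase luminescence (BugLite, 15 min, RT) read afterwards.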
Nrf2 inh = Nrf2 pathway inhibition. Potency, µM (titrated, usually from 46 µM), for inactives: top-dose activity change, negative = inhibition, actives largely listed as inhibitors. AID 504444. A549 ARE-Fluc reporter, luciferase luminescence, 18-24 h. 2.1% of 360,000 active; also: % is scaled to controls: 0 for no effect and ±100 for the full control effect; nearly all actives have a fitted effect of over 60% in size
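Nrf2 activity is the BugLite luminescence, read 15 min after reagent at room temperature, following CellTiter-Fluor cytotoxicity readout (30 min, 37C). Compound titrations were applied for 18-24 h to 5000 A549 ARE_Fluc cells/well in 5% FBS OPTI-MEM.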
FLuc enzyme inh = counter-screen for Nrf2 inhibitors: firefly luciferase enzyme inhibition; shares compounds with Nrf2 inh; purified firefly luciferase, luminescence inhibition; Potency, µM (highest dose often 57.5 µM), without a hit: at the highest dose activity change, negative = inhibition, hits mostly inhibitors; 4% of 1,400 active; also: % is scaled to controls: 0 for no effect and ±100 for the full control effect; nearly all actives have a fitted effect of over 65% in size
Target sequence (P08659 whole entry, looked up): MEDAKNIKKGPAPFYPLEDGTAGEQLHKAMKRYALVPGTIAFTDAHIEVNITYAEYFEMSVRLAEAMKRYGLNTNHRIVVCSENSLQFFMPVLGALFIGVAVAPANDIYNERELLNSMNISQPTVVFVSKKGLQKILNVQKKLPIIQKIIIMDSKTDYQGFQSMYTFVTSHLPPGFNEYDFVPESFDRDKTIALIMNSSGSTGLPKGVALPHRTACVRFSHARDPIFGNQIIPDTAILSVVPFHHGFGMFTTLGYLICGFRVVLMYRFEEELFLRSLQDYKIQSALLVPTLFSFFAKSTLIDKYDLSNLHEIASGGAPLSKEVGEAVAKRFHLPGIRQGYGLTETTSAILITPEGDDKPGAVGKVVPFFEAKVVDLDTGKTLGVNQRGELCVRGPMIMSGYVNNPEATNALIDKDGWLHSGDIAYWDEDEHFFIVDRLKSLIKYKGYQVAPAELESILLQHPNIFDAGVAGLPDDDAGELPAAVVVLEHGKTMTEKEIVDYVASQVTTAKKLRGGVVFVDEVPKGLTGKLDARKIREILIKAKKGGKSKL
A549 tox-2 = toxic to A549 ARE-Fluc cells in Nrf2 counterscreen | shares compounds with Nrf2 inh | A549 ARE-Fluc cells, cytotoxicity counterscreen | Potency, µM (doses to about 46.1 µM), inactives show at the highest dose activity change, negative = cytotoxicity, actives largely listed as inhibitors | 2% of 1,400 active | AID 720523;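 also: cells exposed to compounds for 18 to 24 hours; % is scaled to controls: 0 for no effect and ±100 for the full control effect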
Nrf2 ARE inh = reduces Nrf2 ARE reporter signal in A549 cells. Potency, µM (highest dose often 46.1 µM), without a hit: top-dose activity change, negative = inhibition, actives largely listed as inhibitors. AID 720524. 74% of 1,400 active. shares compounds with Nrf2 inh. A549 ARE-firefly luciferase reporter, luminescence; also: % is scaled to controls: 0 for no effect and ±100 for the full control effect; nearly all actives have a fitted effect of over 65% in size
Starred values were filed as active, the others as inactive; i = inactive; ? = inconclusive; nt = no result given. Calls follow the shape of the dose curve; as a rule, active = well fitted curve in the direction sought with a large enough effect; inconclusive = small, poorly fitted or top-dose-only effect, or another doubt; inactive = no such curve, though single readings can be large; an effect the other way counts as inactive or inconclusive. Potency is read from the fitted curve at half-maximal effect.

SMILES | HepG2 viability | ATXN2 expr inh | ATXN viability | TGFb SMAD3 inh | A549 tox-1 | Nrf2 inh | FLuc enzyme inh | A549 tox-2 | Nrf2 ARE inh
Fc1ccc(NC(=S)N2CCCN(c3ccc(C(F)(F)F)cn3)CC2)c(F)c1 | -40% | nt | i | ? | -7% | 2.9µM* | 2% | -7% | 5.8µM*
CNC(=S)Nc1ccc(N2CCN(c3ccc(C(F)(F)F)cn3)CC2)nc1 | -8% | ? | i | -22% | 0% | 4.1µM* | 0% | -4% | 6.5µM*
COc1ccc(-c2cc3ccccc3s2)cc1[C@H]1[C@H]2C=CC[C@@H](C)[C@@H]2C(=O)N1Cc1ccccc1 | -3% | 54% | i | 6% | 8% | ? | nt | nt | nt
O=C(CCN1C(=O)/C(=C/c2ccccc2)SC1=S)NCCCN1CCOCC1 | -17% | 23% | ? | -17% | ? | ? | nt | nt | nt
CCCCCOc1ccc(Cn2c(=O)oc3ccc(C)cc32)cc1OC | -30% | -16% | i | -28% | -1% | -27% | nt | nt | nt
CCNc1nc(C#N)nc(N2CCCCC2)n1 | -26% | nt | nt | -1% | -10% | 4.6µM* | -10% | -23% | 7.3µM*
Cc1ccc(N(CC(=O)Nc2cc(C)cc(C)c2)S(=O)(=O)c2c(C)noc2C)cc1 | -38% | ? | i | ? | ? | 7.3µM* | 2% | -19% | 12µM*
Cc1c(-c2ccccc2)[n+](=O)c(-c2ccc(Cl)cc2)c(C)n1[O-] | -3% | -20% | ? | 1% | 1% | 1% | nt | nt | nt
COc1ccc(Cn2ccc3nc(C)c(C(=O)N4CCN(c5ccccc5OC)CC4)cc3c2=O)cc1 | -3% | -13% | ? | 1% | 5% | ? | nt | nt | nt
CC1Cc2cc(S(=O)(=O)N3CCN(c4ccc(Cl)cc4)CC3)ccc2N1C(=O)C1CC1 (centres undefined) | -5% | ? | i | ? | -15% | 7.3µM* | 2% | -12% | 8.2µM*
S=C(NN=Cc1ccccn1)N(Cc1ccccn1)Cc1ccccn1 | -21% | 7.9µM* | ? | ? | -25% | ? | ? | ? | 2.3µM*
C/C(=N\NC(=O)c1ccc(Cl)c(Cl)c1)c1ccccn1 | -5% | ? | ? | ? | ? | 2.3µM* | ? | -23% | nt
COc1ccc(COC(=O)C2=C(C)NC(=O)NC2c2cccc(Br)c2)cc1 (centres undefined) | -27% | ? | ? | ? | -5% | ? | 1% | -4% | ?
N#Cc1nc(N2CCCCC2)nc(N2CCCCC2)n1 | 4% | nt | nt | 0% | -4% | 2.1µM* | -13% | -23% | 5.2µM*
c1cn2c(NC3CCCC3)c(-c3ccc(N4CCOCC4)cc3)nc2cn1 | -42% | 50% | nt | -25% | -2% | -5% | nt | nt | nt
O=C(Nc1ncc(Cc2cccc(C(F)(F)F)c2)s1)c1ccc(-c2cccc([N+](=O)[O-])c2)o1 | -14% | -23% | ? | -7% | -26% | 2.6µM* | -2% | -1% | 5.2µM*
CCc1nnc(NC(=O)c2ccc(OCc3c(C)noc3C)c(OC)c2)s1 | -15% | nt | ? | 3% | 0% | 5.8µM* | 2% | 5% | 15%
CCc1ccc(NC(=O)C(=O)NCC(c2cccnc2)N2CCN(c3ccc(F)cc3)CC2)cc1 (centres undefined) | 0% | nt | nt | -10% | 9% | -10% | nt | nt | nt
CC(=O)c1ccc(OCC(=O)NC2CCCCCC2)cc1 | -2% | 10% | i | ? | 6% | 16% | nt | nt | nt
O=c1cc(N2CCN(c3cccc(Cl)c3)CC2)[nH]c(=O)n1C1CCCCC1 | 4% | ? | i | 1% | ? | ? | -1% | ? | nt
COc1ccc(/C=N/Nc2nnc(C)n2N)cc1OC | -114% | -8% | i | -50% | 0% | 13% | nt | nt | nt
O=C1c2ccccc2-n2c1nc1ccccc1c2=O | -32% | -7% | i | ? | -20% | 5.2µM* | -26% | 16µM* | 6.5µM*
CCOc1cc(S(=O)(=O)NCc2ccncc2)ccc1Cl | -14% | -21% | i | -17% | -11% | 1µM* | -1% | -1% | 1.3µM*
Cc1ccc(NC(=O)CN2C(=O)c3cccnc3Sc3ccccc32)cc1C | -33% | nt | nt | -22% | 9% | ? | ? | 1% | 62%
CC[C@]12c3[nH]c4ccc(Cl)cc4c3CCN1C(=O)[C@@H](CC(=O)NC/C=C(\C)CCC=C(C)C)C[C@@H]2C(=O)N1CCN(C(=O)c2ccco2)CC1 | -18% | ? | ? | ? | ? | 6.5µM* | 3% | ? | 16µM*
SMILES | HepG2 viability | ATXN2 expr inh | ATXN viability | TGFb SMAD3 inh | A549 tox-1 | Nrf2 inh | FLuc enzyme inh | A549 tox-2 | Nrf2 ARE inh
O=C(Nc1ccccc1)N1CCN(c2ccc(C(F)(F)F)cn2)CC1 | -2% | ? | i | 29% | -4% | 6.5µM* | 3% | -11% | 9.2µM*
COc1ccc(CC(=O)Nc2cccc(SC)c2)cc1OC | -1% | 0% | i | -8% | -25% | 2.9µM* | -1% | -3% | 8.2µM*
COc1cc(OC)c(/C=C/c2cc3ccccc3c[n+]2C)c(OC)c1 | -37% | nt | nt | 7.9µM* | nt | nt | 3% | ? | 4.6µM*
CCN(CC)c1ccc(/C=C/c2ccncc2)cc1 | -38% | nt | nt | 88% | nt | nt | -14% | 6.5µM* | 1.5µM*
COc1ccc(CCN(C)C(=O)Cc2ccc(-c3ccccc3)cc2)cc1OC | -6% | ? | i | -1% | -1% | 5.8µM* | 0% | -2% | 18µM*
COC(=O)c1c(C)oc2ccc(N(C(=O)c3ccncc3)S(=O)(=O)c3cc(C)c(C)cc3C)cc12 | -36% | nt | nt | ? | -15% | 9.2µM* | -10% | -21% | 10µM*
C=CCN(c1ccccc1)S(=O)(=O)c1cccc(C(=O)Nc2nc3ccccc3[nH]2)c1 | -30% | -25% | i | ? | ? | 2.9µM* | -16% | 0% | 5.8µM*

Bioassay records as filed in PubChem BioAssay.
